For 14 compounds, potency estimated from few doses results are on record in PMC11062922 (Nature Chemical Biology, 2023).

Common to all, as to set-up: species or system human, MV4-11 + K-562 + COLO205 + SK-N-BE2 + OVCAR-8
One assay deals with ACVR2B. As to conditions: read-out: apparent Kd, compound concentrations: 100 nM and 1000 nM (sheet 'Samples'), n = 1.
In the next assay the test system is EPHA2. The following applies: read-out: apparent Kd, n = 1.
The test system of the next assay is EPHA4. As to conditions: read-out: apparent Kd, n = 1.
The test system of the next assay is EPHB2. As to conditions: read-out: apparent Kd, n = 1.
Another assay concerns EPHB4. As to conditions: read-out: apparent Kd, n = 1.
The subject of another assay is PDGFRB. The following applies: read-out: apparent Kd, n = 1.
For a further assay, the system named is TGFBR2. As to conditions: read-out: apparent Kd, n = 1.
For another assay, the system named is BUB1. As to conditions: read-out: apparent Kd, n = 1.
A further assay has as its system MAP2K1. As to conditions: read-out: apparent Kd, n = 1.
The test system of the next assay is MAP2K2. As to conditions: read-out: apparent Kd; compound concentrations:100 nM and 1000 nM (sheet 'Samples'); n = 1.
In another assay the test system is MAPK9. The following applies: read-out: apparent Kd; compound concentrations:100 nM and 1000 nM (sheet 'Samples'); n = 1.
The subject of the next assay is CSNK1D. As to conditions: read-out: apparent Kd; compound concentrations: 100 nM and 1000 nM (sheet 'Samples'), CATDS: 3.4846409929325597E-2; n = 1.
The next assay relates to NQO1. The following applies: read-out: apparent Kd, compound concentrations: 100 nM and 1000 nM (sheet 'Samples'), n = 1.
A further assay concerns T1, DJA1.
T1 construct: gene DNAJA1
As to conditions: read-out: apparent Kd; compound concentrations: 100 nM and 1000 nM (sheet 'Samples'), CATDS: 0.205535073981469; n = 1.

A further assay concerns MAP4K5. The following applies: read-out: apparent Kd, n = 1.
In a further assay the test system is PRKD3. As to conditions: read-out: apparent Kd, compound concentrations: 100 nM and 1000 nM (sheet 'Samples'), n = 1.
Another assay concerns PIK3CD. The following applies: read-out: apparent Kd; compound concentrations: 100 nM and 1000 nM (sheet 'Samples'), CATDS: 1.8513434924081099E-2; n = 1.
In another assay the test system is MAPKAPK2. The following applies: read-out: apparent Kd, n = 1.
Setting [1] is: compound concentrations:100 nM and 1000 nM (sheet 'Samples').

Like-named read-outs stand apart in the source and are kept apart here.

With `Cl.Oc1cccc(Nc2ccnc3cc(-c4ccncc4)ccc23)c1` [GW494601A], the potency estimated from few doses with ACVR2B (CATDS: 0.269416694406998) is 2.16 nM; with EPHA2 (compound concentrations: 100 nM and 1000 nM (sheet 'Samples'), CATDS: 2.3824924917130601E-2) it was 600 nM; in the assay with EPHA4 (compound concentrations: 100 nM and 1000 nM (sheet 'Samples'), CATDS: 3.3294473343985699E-2) it was 165 nM; in the assay with EPHB2 (compound concentrations: 100 nM and 1000 nM (sheet 'Samples'), CATDS: 2.64855925277621E-2), 385 nM; in the assay with EPHB4 (compound concentrations: 100 nM and 1000 nM (sheet 'Samples'), CATDS: 3.7673587952975797E-2), 110 nM; with PDGFRB (compound concentrations: 100 nM and 1000 nM (sheet 'Samples'), CATDS: 1.9069305404636899E-2), 1970 nM. For the same compound, the potency estimated from few doses with TGFBR2 (compound concentrations: 100 nM and 1000 nM (sheet 'Samples'), CATDS: 0.14921911016535599) is 5.06 nM.

In the case of `CS(=O)(=O)Cc1ccc(Nc2nccc(-c3c(-c4cccc(NC(=O)C5CCCCC5)c4)nn4ncccc34)n2)cc1` [GSK350559A], the potency estimated from few doses with BUB1 (setting [1]) is 267 nM; with MAP2K1 (setting [1]) it was 2430 nM; in the assay on MAP2K2, 1550 nM; in the assay on MAPK9, 932 nM.

Consider `COc1ccc(Nc2nccc(N3CCC(NC(=O)Nc4ccc5c(c4)OCO5)C3)n2)cc1` (stereo not drawn) [GSK1379745A], for which the potency estimated from few doses in the assay on ACVR2B (CATDS: 4.7768277435408998E-2) is 1050 nM; in the assay on CSNK1D, 2080 nM; in the assay on MAP2K1 (compound concentrations: 100 nM and 1000 nM (sheet 'Samples'), CATDS: 3.9281553351087697E-2), 1560 nM; with NQO1 (CATDS: 4.3711719751433897E-2), 1250 nM.

As for `COc1cc(Nc2nccc(N3CCC(NC(=O)c4cccc(C#N)c4)C3)n2)cc(OC)c1OC` (stereo not drawn) [GSK1379751A], the potency estimated from few doses with DJA1 is 817 nM.

With `CC(C)c1nc(-c2cccc(NS(=O)(=O)c3ccccc3)c2)c(-c2ccnc(Nc3ccc4c(c3)CN(C)CC4)n2)s1` [GSK1649598A], the potency estimated from few doses in the assay on BUB1 (compound concentrations: 100 nM and 1000 nM (sheet 'Samples'), CATDS: 1.7014993428197001E-2) is 579 nM; in the assay with MAP4K5 (compound concentrations: 100 nM and 1000 nM (sheet 'Samples'), CATDS: 1.3446008257637299E-2), 1320 nM; with PRKD3 (CATDS: 3.0357950556932599E-2) it was 152 nM.

Consider `Cc1ccc(O)cc1Nc1ccnc2cc(-c3ccc(CN4CCCCC4)o3)ccc12` [GW557777X], for which the potency estimated from few doses in the assay with ACVR2B (CATDS: 2.4906220143484401E-2) is 45.3 nM; in the assay on EPHA2 (compound concentrations: 100 nM and 1000 nM (sheet 'Samples'), CATDS: 3.25409539793877E-2), 18.9 nM; with EPHA4 (compound concentrations: 100 nM and 1000 nM (sheet 'Samples'), CATDS: 4.01782030303919E-2), 10.4 nM; in the assay on EPHB2 (compound concentrations: 100 nM and 1000 nM (sheet 'Samples'), CATDS: 4.4697919041746297E-2), 7.87 nM; in the assay on EPHB4 (compound concentrations: 100 nM and 1000 nM (sheet 'Samples'), CATDS: 5.8010916452344102E-2), 4.17 nM; in the assay with PDGFRB (compound concentrations: 100 nM and 1000 nM (sheet 'Samples'), CATDS: 1.4075910538655201E-2), 735 nM. For the same compound, the values for the potency estimated from few doses in the assay with PIK3CD and in the assay with PRKD3 (CATDS: 1.7058744664209799E-2) were 151 nM and 226 nM, respectively.

Turning to `COc1cc(Nc2ccnc3cc(-c4ccncc4)ccc23)cc(OC)c1OC.Cl` [GW494610A], the potency estimated from few doses with EPHA2 (compound concentrations: 100 nM and 1000 nM (sheet 'Samples'), CATDS: 2.8855283068255098E-2) was 577 nM; in the assay on MAP4K5 (compound concentrations: 100 nM and 1000 nM (sheet 'Samples'), CATDS: 2.1260288667502202E-2), 2030 nM; with MAPKAPK2 (compound concentrations: 100 nM and 1000 nM (sheet 'Samples'), CATDS: 2.2209833673663099E-2), 1620 nM; with PDGFRB (compound concentrations: 100 nM and 1000 nM (sheet 'Samples'), CATDS: 4.8396986719482699E-2), 136 nM.

As for `NC(=O)c1cccc(Nc2nccc(Nc3cccc4[nH]ncc34)n2)c1` [GW782612X], the potency estimated from few doses with ACVR2B (CATDS: 0.173302967359416) was 52.4 nM; in the assay on TGFBR2 (compound concentrations: 100 nM and 1000 nM (sheet 'Samples'), CATDS: 0.37560252723777299) it was 17 nM.

For the compound `O=C1N=C(NCc2cccs2)SC1Cc1ccc2ncccc2c1` (stereo not drawn) [RO4629078-000], the potency estimated from few doses in the assay with BUB1 (compound concentrations: 100 nM and 1000 nM (sheet 'Samples'), CATDS: 7.2203356914043596E-3) is 1930 nM; in the assay on EPHA2 (compound concentrations: 100 nM and 1000 nM (sheet 'Samples'), CATDS: 1.36009605508639E-2), 342 nM; in the assay on EPHA4 (compound concentrations: 100 nM and 1000 nM (sheet 'Samples'), CATDS: 1.66325304555619E-2), 238 nM; with EPHB2 (compound concentrations: 100 nM and 1000 nM (sheet 'Samples'), CATDS: 1.9892167159836899E-2), 178 nM; with EPHB4 (compound concentrations: 100 nM and 1000 nM (sheet 'Samples'), CATDS: 2.1087498416613601E-2), 162 nM; with PRKD3 (CATDS: 7.3913708056946199E-3) it was 1750 nM.

For the compound `NC1=NC(=O)/C(=C/c2ccc3ncccc3c2)S1` [RO4569139-000], the potency estimated from few doses in the assay with PRKD3 (CATDS: 6.7072777002688294E-2) is 1930 nM.

In the case of `Cl.Cl.Cl.c1ccc(Oc2ccc(Nc3ccnc4cc(-c5ccc(CN6CCNCC6)o5)ccc34)cc2)nc1.c1ccc(Oc2ccc(Nc3ccnc4cc(-c5ccc(CN6CCNCC6)o5)ccc34)cc2)nc1` [GW567142A], the potency estimated from few doses in the assay with NQO1 (CATDS: 1.8216900253795E-2) is 1580 nM.

Take `CS(=O)(=O)CCNCc1ccc(-c2ccc3ncnc(Nc4ccc(OCc5cccc(F)c5)c(C(F)(F)F)c4)c3c2)o1` [GW576484X]: the potency estimated from few doses with MAPKAPK2 (compound concentrations: 100 nM and 1000 nM (sheet 'Samples'), CATDS: 5.1625153721040297E-2) was 1830 nM.

For the compound `CCN(CC)CCOc1ccc(Nc2ncc3cc(-c4c(Cl)cccc4Cl)c(=O)n(C)c3n2)cc1` [SB-601273], the potency estimated from few doses in the assay on EPHA2 (setting [1]) is 30.3 nM; in the assay on EPHA4 (setting [1]), 162 nM; with EPHB2 (setting [1]) it was 108 nM; with EPHB4 (setting [1]) it was 30.2 nM; with MAP4K5 (setting [1]), 2360 nM; in the assay on MAPKAPK2 (setting [1]) it was 320 nM. Further, the potency estimated from few doses in the assay with PDGFRB (setting [1]) was 576 nM; in the assay on TGFBR2 (setting [1]), 1260 nM.

Turning to `Cc1cccc(Nc2nc(NCCN)ncc2C(N)=O)c1` [GSK1292139B], the potency estimated from few doses in the assay on PRKD3 (CATDS: 6.9928558616796505E-2) is 1540 nM.
